Measurements from PubChem BioAssay (NCATS).
Several values for one entry are separate records, joined by “and”; a condition that tells them apart may be missing. Identical values can stand only once. Records with an inconclusive call do not appear. Activity calls are given as the source filed them. Unless noted, calls come from the whole dose curve; as a rule, active = well fitted curve in the direction sought with a large enough effect; inconclusive = small, poorly fitted or top-dose-only effect, or another doubt; inactive = no such curve, though single readings can be large; an effect the other way counts as inactive or inconclusive.

What was measured:
[1] = biological target: Cytochrome P450 1A2 (Homo sapiens) (UniProt P05177); test: p450-cyp1a2 (AID 410; calls by dose curve; note: potency is the fitted concentration of half-maximal effect)
Chain of Cytochrome P450 1A2 (Homo sapiens) (P05177 whole entry, looked up): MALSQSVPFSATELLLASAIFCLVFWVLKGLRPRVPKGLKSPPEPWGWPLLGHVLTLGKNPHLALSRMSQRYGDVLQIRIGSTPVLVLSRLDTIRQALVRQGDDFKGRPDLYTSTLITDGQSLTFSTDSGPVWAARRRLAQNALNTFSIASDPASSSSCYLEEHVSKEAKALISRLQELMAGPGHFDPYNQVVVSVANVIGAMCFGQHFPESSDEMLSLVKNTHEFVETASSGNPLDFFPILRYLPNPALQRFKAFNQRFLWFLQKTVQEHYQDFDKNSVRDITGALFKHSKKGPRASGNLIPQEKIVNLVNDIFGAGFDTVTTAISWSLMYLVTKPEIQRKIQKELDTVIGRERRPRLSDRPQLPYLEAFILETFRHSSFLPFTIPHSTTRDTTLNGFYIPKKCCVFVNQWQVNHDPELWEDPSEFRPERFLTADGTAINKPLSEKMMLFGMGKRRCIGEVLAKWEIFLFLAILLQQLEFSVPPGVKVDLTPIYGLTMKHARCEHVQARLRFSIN
In short: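 Human CYP1A2 (20nM) demethylated Luciferin-ME at its Km (100uM) in 100mM KPO4. After 10 min compound preincubation, NADPH regeneration ran the reaction 60 min at room temperature. Luciferin was read by luminescence, normalized to 57 uM furafylline.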

[2] = biological target: Glucocorticoid receptor (Homo sapiens) (UniProt P04150); test: GR-GFP Redistribution (AID 450;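 active = compounds whose dose series gives a full or clear partial fitted curve of increased nuclear translocation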; note: potency is the fitted concentration of half-maximal effect); conditions: U2OS GR-GFP nuclear translocation, laser cytometry, 2 h
Chain of Glucocorticoid receptor (Homo sapiens) (P04150 whole entry, looked up, the tested form may be a part): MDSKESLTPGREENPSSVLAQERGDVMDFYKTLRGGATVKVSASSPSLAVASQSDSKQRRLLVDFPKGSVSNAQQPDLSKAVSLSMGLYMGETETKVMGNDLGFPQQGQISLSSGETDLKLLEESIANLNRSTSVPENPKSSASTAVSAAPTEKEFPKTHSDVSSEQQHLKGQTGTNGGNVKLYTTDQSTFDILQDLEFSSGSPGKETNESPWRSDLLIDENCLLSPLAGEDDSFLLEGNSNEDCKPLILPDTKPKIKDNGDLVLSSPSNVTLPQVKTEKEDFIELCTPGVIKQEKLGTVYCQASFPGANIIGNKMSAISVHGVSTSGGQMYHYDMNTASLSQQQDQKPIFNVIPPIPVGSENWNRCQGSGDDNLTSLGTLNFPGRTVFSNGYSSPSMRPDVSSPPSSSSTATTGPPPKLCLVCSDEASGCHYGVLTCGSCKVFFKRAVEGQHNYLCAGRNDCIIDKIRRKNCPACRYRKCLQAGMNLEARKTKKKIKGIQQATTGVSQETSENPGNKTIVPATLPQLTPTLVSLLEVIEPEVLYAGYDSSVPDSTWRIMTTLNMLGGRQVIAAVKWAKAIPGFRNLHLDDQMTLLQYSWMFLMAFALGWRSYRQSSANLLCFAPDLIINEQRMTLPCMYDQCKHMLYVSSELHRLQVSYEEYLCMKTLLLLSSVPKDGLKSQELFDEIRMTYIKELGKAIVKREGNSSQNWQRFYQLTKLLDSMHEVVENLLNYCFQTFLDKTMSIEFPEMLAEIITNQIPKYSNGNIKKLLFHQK

[3] = biological target: Glucocorticoid receptor (Homo sapiens) (UniProt P04150); test: GR-EFC Redistribution (AID 451; calls by dose curve; note: potency is the fitted concentration of half-maximal effect); conditions: CHO-K1 GR-EFC translocation, beta-gal luminescence, 2 h
In short: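 Translocation of GR-ED fusion to nuclear EA restores b-gal, read by luminescence after 1 h room-temperature detection. Engineered CHO-K1 biosensor cells, 1,000/well, exposed 2 h at 37 C to titrations up to 46 uM final.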

[4] = biological target: Mitogen-activated protein kinase 10 (Mus musculus) (UniProt Q61831); test: JNK3 AlphaScreen Assay (AID 530; active = well fitted curve in either direction with a large enough effect, not every such curve was filed as active;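 note: kinase came from lysate of stimulated human HepG2 cells; signal reports phosphorylation of biotinylated GST-cJun 1-79 at Ser73 with 10 µM ATP; series mostly up to about 57 µM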)
In short: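 Room-temperature AlphaScreen kinase assay; pre-activated HepG2 lysate as JNK3 source, biotin-GST-cJun(1-79) substrate, 10 uM ATP, compound 15 min preincubation.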

[5] = biological target: Cytochrome P450 3A4 (Homo sapiens) (UniProt P08684); test: qHTS Assay for Inhibitors and Substrates of Cytochrome P450 3A4 (AID 884); note: potency is the fitted concentration of half-maximal effect; nearly all actives have a fitted effect of over 50% in size
Chain of Cytochrome P450 3A4 (Homo sapiens) (P08684 whole entry, looked up): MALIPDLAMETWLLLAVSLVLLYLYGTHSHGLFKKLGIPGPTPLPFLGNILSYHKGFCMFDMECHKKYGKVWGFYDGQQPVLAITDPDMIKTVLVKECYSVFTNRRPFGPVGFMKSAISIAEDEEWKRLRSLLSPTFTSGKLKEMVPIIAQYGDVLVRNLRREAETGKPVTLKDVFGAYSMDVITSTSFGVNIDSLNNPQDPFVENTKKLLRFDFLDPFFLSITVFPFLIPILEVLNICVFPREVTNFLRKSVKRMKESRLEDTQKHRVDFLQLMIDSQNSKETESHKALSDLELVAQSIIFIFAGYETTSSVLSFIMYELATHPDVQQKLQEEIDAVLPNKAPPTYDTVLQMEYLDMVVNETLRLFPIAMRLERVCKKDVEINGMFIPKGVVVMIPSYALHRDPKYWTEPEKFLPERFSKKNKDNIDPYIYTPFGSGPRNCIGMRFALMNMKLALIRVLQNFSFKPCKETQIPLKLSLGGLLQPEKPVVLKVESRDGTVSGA
In short: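 20 nM human CYP3A4 with 25 uM Luciferin-PPXE (at KM) in 200 mM KPO4, preincubated 10 min with compound; NADPH regeneration started a 60 min RT reaction. Luciferin detected by luminescence, normalized to 57 uM ketoconazole as full inhibition.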

[6] = biological target: Cytochrome P450 3A4 (Homo sapiens) (UniProt P08684); test: qHTS Assay for Activators of Cytochrome P450 3A4 (AID 885); note: nearly all actives have a fitted effect of over 65% in size
In short: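 Signal was normalized against complete inhibition by 57 uM ketoconazole. The reaction used 20nM CYP3A4 with 25uM Luciferin-PPXE, 10-min compound preincubation and a 60-min NADPH-supported step at RT.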

[7] = biological target: Ubiquitin carboxyl-terminal hydrolase 1 (Homo sapiens) (UniProt O94782); test: Inhibitors of USP1/UAF1: Pilot qHTS (AID 504865); note: potency is the fitted concentration of half-maximal effect; nearly all actives have a fitted effect of over 35% in size
Chain of Ubiquitin carboxyl-terminal hydrolase 1 (Homo sapiens) (O94782 whole entry, looked up): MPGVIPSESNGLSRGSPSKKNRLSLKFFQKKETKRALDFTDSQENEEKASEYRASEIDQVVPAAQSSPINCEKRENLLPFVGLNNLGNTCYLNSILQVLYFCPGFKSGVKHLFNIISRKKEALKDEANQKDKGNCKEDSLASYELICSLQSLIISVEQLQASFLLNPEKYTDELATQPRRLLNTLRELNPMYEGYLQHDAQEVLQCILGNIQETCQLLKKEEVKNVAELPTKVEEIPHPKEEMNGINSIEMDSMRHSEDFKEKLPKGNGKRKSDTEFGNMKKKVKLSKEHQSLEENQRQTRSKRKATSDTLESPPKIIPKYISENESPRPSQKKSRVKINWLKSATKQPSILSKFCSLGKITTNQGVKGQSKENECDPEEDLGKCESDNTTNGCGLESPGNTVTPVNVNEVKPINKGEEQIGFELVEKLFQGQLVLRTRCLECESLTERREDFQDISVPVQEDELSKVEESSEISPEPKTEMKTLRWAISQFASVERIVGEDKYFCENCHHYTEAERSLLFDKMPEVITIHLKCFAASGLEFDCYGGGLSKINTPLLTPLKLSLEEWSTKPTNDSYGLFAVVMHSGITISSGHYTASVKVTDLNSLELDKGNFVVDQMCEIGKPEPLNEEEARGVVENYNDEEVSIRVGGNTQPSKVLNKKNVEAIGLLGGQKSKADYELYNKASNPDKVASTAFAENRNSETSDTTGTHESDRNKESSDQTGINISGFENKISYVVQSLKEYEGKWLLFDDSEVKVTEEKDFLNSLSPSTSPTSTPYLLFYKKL
In short: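 In 50mM HEPES pH 7.8 containing 0.5mM EDTA, 1mM TCEP, 0.1 mg/ml BSA and 0.01% Tween-20, 1nM USP1/UAF1 is exposed to compound for 15 min, then Ub-Rho (150nM final) is added and fluorescence is read over time.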

[8] = tested on: Zika virus NS2B-NS3 protease; test: Primary screen GU AMC qHTS for Zika virus inhibitors (AID 1347154); note: nearly all actives have a fitted effect of over 70% in size
In short: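 Fluorogenic AMC-substrate cleavage by noncovalent NS2B-NS3 protease complex (25 nM, pH 8.0 Tris buffer with Tween 20) followed for 15 minutes at room temperature (~20% conversion). Percent inhibition from ex340/em450 signal change, fitted by 4-parameter Hill equation.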

[9] = Confirmatory qHTS for small molecule stabilizers of the endoplasmic reticulum resident proteome: Secreted ER Calcium Modulated Protein (SERCaMP) assay (AID 1508628); note: potency is the fitted concentration of half-maximal effect; nearly all actives have a fitted effect of over 40% in size
In short: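 We seeded SH-SY5Y-GLuc-SERCaMP cells, added compounds (three concentrations in the primary run, eleven up to 76.6 uM in confirmation), incubated 16 h, depleted ER calcium with thapsigargin, and read luciferase 4 h later.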

Measured: Potency

COc1ccc2[nH]cc(C3=CCNCC3)c2c1
inactive: [2] > 46 µM | [3] > 46 µM | [4] | [6] | [8]
active: [1] 0.251 µM | [5] 1.26 µM | [7] 44.7 µM | [9] 12.6 µM and 35.5 µM
